The AC50 is the concentration at which the activity in the assay is half-maximal.

“And” between values parts separate entries of the source, which are not always exact repeats. Identical values can stand only once. Records with an inconclusive call do not appear. The source made the active and inactive calls. Rule for the calls: active = hit-call score of the fitted dose curve at least 0.9, where 1 is the maximum; inconclusive = response in the unintended direction; inactive = score below 0.9.

Chain of Cellular tumor antigen p53 (Homo sapiens) (P04637 whole entry, looked up): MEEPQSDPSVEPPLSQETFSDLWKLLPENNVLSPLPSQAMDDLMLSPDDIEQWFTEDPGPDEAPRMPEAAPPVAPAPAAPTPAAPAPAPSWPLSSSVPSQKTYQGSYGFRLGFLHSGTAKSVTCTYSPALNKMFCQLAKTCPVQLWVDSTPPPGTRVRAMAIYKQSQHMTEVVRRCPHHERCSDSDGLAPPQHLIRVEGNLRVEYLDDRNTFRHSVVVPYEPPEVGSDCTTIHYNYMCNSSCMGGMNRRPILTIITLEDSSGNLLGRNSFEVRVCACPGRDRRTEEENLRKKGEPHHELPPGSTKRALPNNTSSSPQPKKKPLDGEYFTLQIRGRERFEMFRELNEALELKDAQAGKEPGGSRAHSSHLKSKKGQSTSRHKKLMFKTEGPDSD

The first experiment concerns the target Cellular tumor antigen p53 (Homo sapiens) (UniProt P04637). Description: TOX21_p53_BLA_p3_ratio: Tox21 HCT-116 p53 Agonism Beta-lactamase Assay, Ratio, Phase 3 (AID 2283596). An outline of the steps: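 Cells were seeded at 4000/well, rested 5 h at 37C, then dosed with DMSO compound solutions (217-fold dilution) for 16 h. CCF4-AM substrate was loaded for 2 h at room temperature, and the 460/530 nm emission ratio was fitted for gain of signal versus DMSO.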
As for `CCCCCCCCOC(C)=O`, the result was inactive.

Take `CC(=O)CC(C)(C)C1CCCCC1`: the result was inactive. As for `CC(C)=CC(=O)O`, the result was inactive. Turning to `COC(=O)C(C)Oc1ccc(Oc2ncc(C(F)(F)F)cc2Cl)cc1` (configuration not stated), the result was inactive. The same measure, in the same setting: to `COc1ccccc1NC(=O)CC(C)=O` belongs “inactive”. The same measure, in the same setting: the entry for `CCCCOCCOCCOCCO` is “inactive”; for `COC(=O)c1ccc(C(=O)OC)cc1` it is “inactive”; for `CC(C)CCCC(C)(C)O` it is “inactive”. Regarding `Cc1cc(O)c2c(c1)C(=O)c1cc(O)cc(O)c1C2=O`, the concentration at half-maximal activity (AC50) was 12 µM (active) and 33.3 µM (active). For `CCCCCCOc1ccc(O)cc1`, the AC50 was 36.3 µM (active). For the molecule `CC(C)C(=O)c1ccccc1`, the result was inactive. For `Nc1ccc(O)c(N)c1`, the result was inactive.

Tested on in the next experiment: not listed separately
Description: TOX21_p53_BLA_p4_viability: Viability Assessment in the Tox21 HCT-116 p53 Agonism Beta-lactamase Assay, Phase 4 (AID 2283597).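 Note: hits lower the luminescence signal meaning cytotoxicity.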 An outline of the steps: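 Viability is taken as cellular ATP: after 16 h compound exposure of HCT116 cells and a 2 h room-temperature CCF4-AM substrate step, CellTiter-Glo reagent is added and luminescence is measured 30 min later.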
Regarding `CC(=O)CCC=C(C)CCC=C(C)C`, the outcome was inactive. As to `CC(=O)c1cccnc1`, the outcome was inactive. The same measure, in the same setting: to `CC(C)(C)C1CCC(O)CC1` (configuration not stated) belongs “inactive”. For `CC(C)=CCCC(C)=CC(=O)O`, the molecule was called inactive.

As to `O=C(c1ccc(OCCN2CCCCC2)cc1)c1c(-c2ccc(O)cc2)sc2cc(O)ccc12`, the AC50 was 68.2 µM (active) and 68.5 µM (active) and 25.1 µM (active). Take `CCCCCCCC(=O)N(C)C`: the outcome was inactive. Same read-out and setting: to `C#C[C@]1(O)CC[C@H]2[C@@H]3CCc4cc(O)ccc4[C@H]3CC[C@@]21C` belongs “inactive”; to `CCc1cccc(O)c1`, “inactive”; to `COC(=O)c1cccc(C(=O)OC)c1`, “inactive”.

Consider `O=C(OCc1ccccc1)c1ccccc1O`, for which the molecule was called inactive. Regarding `Cc1ccncc1`, the call was inactive. Consider `CC(O)COCC(C)O` (configuration not stated), for which the result was inactive. On to `CC(O)CNCC(C)O` (configuration not stated), for which the call was inactive. In the case of `[O-]/[N+](=N\O)c1ccccc1`, the result was inactive.

Regarding `CC(=O)CC(=O)N(C)C`, the result was inactive.

Values taken from PubChem BioAssay (EPA / NIEHS).
